Laboratory results: PMC11062922 (Nature Chemical Biology, 2023)

tested on: CSNK1E; set-up: species or system human, MV4-11 + K-562 + COLO205 + SK-N-BE2 + OVCAR-8; conditions: read-out: apparent Kd; compound concentrations:100 nM and 1000 nM (sheet 'Samples'); n = 1

How did the potency estimated from few doses turn out when `Fc1ccc(-c2ncn(C3CCNCC3)c2-c2ccnc(Oc3ccccc3)n2)cc1` [SB-239272] was run?
The potency estimated from few doses was 0.191 µM.

For `NC(=O)Cc1ccccc1Oc1nccc(-c2c(-c3ccc(F)cc3)ncn2C2CCNCC2)n1` [SB-264865], which potency estimated from few doses is on record?
Its potency estimated from few doses is 2.03 µM.

Which potency estimated from few doses does the source give for `Fc1ccc(-c2ncn(C3CCNCC3)c2-c2ccnc(Oc3ccc(-c4ccccc4)cc3)n2)cc1` [SB-245391] here?
The potency estimated from few doses was 1.84 µM.

For `N#Cc1ccc(Oc2nccc(-c3c(-c4ccc(F)cc4)ncn3C3CCNCC3)n2)cc1` [SB-242721], which potency estimated from few doses is on record?
Its potency estimated from few doses is 1.74 µM.

`Fc1ccc(-c2ncn(C3CCNCC3)c2-c2ccnc(Oc3ccc(Oc4ccccc4)cc3)n2)cc1` [SB-245392] was tested. Which potency estimated from few doses did it give?
The potency estimated from few doses was 1.2 µM.

How did the potency estimated from few doses turn out when `CCc1ccc(Oc2nccc(-c3c(-c4ccc(F)cc4)ncn3C3CCNCC3)n2)cc1` [SB-242719] was run?
The potency estimated from few doses was 0.76 µM.

`Fc1ccc(-c2ncn(C3CCNCC3)c2-c2ccnc(Oc3ccc(F)c(F)c3)n2)cc1` [SB-253228] was tested. Which potency estimated from few doses did it give?
Its potency estimated from few doses is 1.26 µM.

tested on: MAPK14; set-up: species or system human, MV4-11 + K-562 + COLO205 + SK-N-BE2 + OVCAR-8; conditions: read-out: apparent Kd; compound concentrations:100 nM and 1000 nM (sheet 'Samples'); n = 1

Which potency estimated from few doses does the source give for `Fc1ccc(-c2ncn(C3CCNCC3)c2-c2ccnc(Oc3ccccc3)n2)cc1` [SB-239272] here?
Its potency estimated from few doses is 0.0125 µM.

Which potency estimated from few doses does the source give for `NC(=O)Cc1ccccc1Oc1nccc(-c2c(-c3ccc(F)cc3)ncn2C2CCNCC2)n1` [SB-264865] here?
Its potency estimated from few doses is 0.418 µM.

How did the potency estimated from few doses turn out when `Fc1ccc(-c2ncn(C3CCNCC3)c2-c2ccnc(Oc3ccc(-c4ccccc4)cc3)n2)cc1` [SB-245391] was run?
The potency estimated from few doses was 0.424 µM.

Which potency estimated from few doses does the source give for `N#Cc1ccc(Oc2nccc(-c3c(-c4ccc(F)cc4)ncn3C3CCNCC3)n2)cc1` [SB-242721] here?
The potency estimated from few doses was 0.844 µM.

For `Fc1ccc(-c2ncn(C3CCNCC3)c2-c2ccnc(Oc3ccc(Oc4ccccc4)cc3)n2)cc1` [SB-245392], which potency estimated from few doses is on record?
The potency estimated from few doses was 0.571 µM.

With `CCc1ccc(Oc2nccc(-c3c(-c4ccc(F)cc4)ncn3C3CCNCC3)n2)cc1` [SB-242719] as the compound, how does the potency estimated from few doses read?
The potency estimated from few doses was 0.0244 µM.

Which potency estimated from few doses does the source give for `Fc1ccc(-c2ncn(C3CCNCC3)c2-c2ccnc(Oc3ccc(F)c(F)c3)n2)cc1` [SB-253228] here?
Its potency estimated from few doses is 0.395 µM.

tested on: MAPKAPK2; set-up: species or system human, MV4-11 + K-562 + COLO205 + SK-N-BE2 + OVCAR-8; conditions: read-out: apparent Kd; compound concentrations:100 nM and 1000 nM (sheet 'Samples'); n = 1

Which potency estimated from few doses does the source give for `NC(=O)Cc1ccccc1Oc1nccc(-c2c(-c3ccc(F)cc3)ncn2C2CCNCC2)n1` [SB-264865] here?
The potency estimated from few doses was 0.503 µM.

How did the potency estimated from few doses turn out when `Fc1ccc(-c2ncn(C3CCNCC3)c2-c2ccnc(Oc3ccc(-c4ccccc4)cc3)n2)cc1` [SB-245391] was run?
Its potency estimated from few doses is 0.116 µM.

With `N#Cc1ccc(Oc2nccc(-c3c(-c4ccc(F)cc4)ncn3C3CCNCC3)n2)cc1` [SB-242721] as the compound, how does the potency estimated from few doses read?
Its potency estimated from few doses is 0.496 µM.

For `CCc1ccc(Oc2nccc(-c3c(-c4ccc(F)cc4)ncn3C3CCNCC3)n2)cc1` [SB-242719], which potency estimated from few doses is on record?
Its potency estimated from few doses is 0.0133 µM.

With `Fc1ccc(-c2ncn(C3CCNCC3)c2-c2ccnc(Oc3ccc(F)c(F)c3)n2)cc1` [SB-253228] as the compound, how does the potency estimated from few doses read?
Its potency estimated from few doses is 0.125 µM.
